HTT cytoprotect = protects HTT-Q103 PC12 cells, measured by ATP. PC12 HTT-Q103 induced, cytoprotection, ATP luminescence, 40 h. 230,000 tested, 0.14% active. AID 1471. Potency, µM (highest dose often 56.4 µM), inactives show cytoprotection (ATP increase), actives largely listed as activators; note: % of control where 0% means no effect; nearly all actives have a fitted effect of over 45% in size
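Rat PC12, Q103 Htt exon1-GFP fusion, ecdysone promoter; tebufenozide inducer 100 nM final; compound titration; qHTS, 1500 cells/well; ATPlite luminescent read.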
NPSR antagonist = neuropeptide S receptor (human) antagonism, cAMP. Q6W5P4. CHO-NPSR cells, cAMP TR-FRET, antagonist mode. Potency, µM (highest dose often 38.3 µM), for inactives: at the highest dose activity change, negative = inhibition, most hits filed as inhibitors. 220,000 tested, 1% active; note: % is set by controls: 0 for no effect and ±100 for the full control effect; nearly all actives have a fitted effect of over 50% in size
Target sequence (Q6W5P4 whole entry, looked up): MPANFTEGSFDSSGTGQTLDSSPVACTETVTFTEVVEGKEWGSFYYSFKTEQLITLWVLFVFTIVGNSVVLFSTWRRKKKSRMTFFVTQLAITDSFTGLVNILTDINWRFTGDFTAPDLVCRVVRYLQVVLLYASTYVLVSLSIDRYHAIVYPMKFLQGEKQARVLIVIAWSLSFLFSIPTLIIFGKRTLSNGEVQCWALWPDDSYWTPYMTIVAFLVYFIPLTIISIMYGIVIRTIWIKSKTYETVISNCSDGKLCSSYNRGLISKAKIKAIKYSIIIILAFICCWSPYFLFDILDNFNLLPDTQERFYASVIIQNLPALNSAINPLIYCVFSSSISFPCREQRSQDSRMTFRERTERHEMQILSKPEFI
Epigenetic derep = derepresses silenced GFP reporter in murine cells; 280,000 tested, 0.2% active; AID 1865; murine LDR cells, GFP reporter derepression, 30 h; Potency, µM (top dose mostly 53.9 µM), without a hit: at the top dose GFP activation, actives largely listed as activators; note: % of control where 0% means no effect; nearly all actives have a fitted effect of over 60% in size
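Murine LDR cells bearing a silenced CMV-driven GFP reporter were exposed to compound for 30 h at 37 C. After PBS washes, GFP-positive cells (20-120 um objects) counted by laser-scanning microplate cytometry.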
LMNA splice mod = changes lamin A minigene splicing in HeLa cells | HeLa LMNA splicing GFP/RFP minigene ratio, 48 h | Potency, µM (titrated, usually from 46.1 µM), for the others: top-dose ratio change, negative = inhibition, usual class: inhibitors | 200,000 tested, 0.01% active | AID 1487; active = well fitted inhibition curve with a large enough effect in the signal ratio, with a control signal flat, not every such curve was filed as active; inconclusive = small, poorly fitted or top-dose-only effect, or effect the other way, or a change in a side signal; the % refers to the signal ratio; note: % is set by controls: 0 for no effect and ±100 for the full control effect
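S3 HeLa stable clones carrying a lamin A-EGFP splicing minigene plus DsRed2 were seeded at 600 cells/well in Opti-MEM with 2% FBS, pin-dosed and incubated 48 h at 37°C. Acumen cytometry (488 nm) gave the GFP/RFP total-intensity ratio.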
HTT aggregate = mutant huntingtin aggregation inhibition. AID 1688. PC12 HttQ103-GFP aggregates, Acumen cytometry, 40 h. 220,000 tested, 1.1% active. Potency, µM (doses to about 46.1 µM), for inactives: at the highest dose activity change, negative = inhibition, actives largely listed as inhibitors; note: % is set by controls: 0 for no effect and ±100 for the full control effect; nearly all actives have a fitted effect of over 60% in size
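Aggregate formation scored by laser-scanning cytometer (488 excitation, 500–530 emission) in lysed PC12 cells expressing Q103-GFP after 100 nM tebufenozide induction; library tested in dose series, with ATPLite reagent added in the multiplex.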
An asterisk follows results filed as active; ? = inconclusive; nt = no result given; ! = repeats disagree; [ ] = remark or other dose. Shown are actives, neighbours in structure and some others; about 1.5% of the full set was active somewhere. Unless noted, calls come from the whole dose curve; as a rule, active = well fitted curve in the direction sought with a large enough effect; inconclusive = small, poorly fitted or top-dose-only effect, or another doubt; inactive = no such curve, though single readings can be large; an effect the other way counts as inactive or inconclusive. Potency is the fitted concentration of half-maximal effect.

SMILES	HTT cytoprotect	NPSR antagonist	Epigenetic derep	LMNA splice mod	HTT aggregate
CCN(CC)c1nc2ccccc2c(N)c1-c1ccccc1	-5%	-5%[46.1 µM]	-2%	-18%	11µM*
Nc1nonc1-c1nc2ccccc2n1CC(=O)O	2%	-11%[46.1 µM]	-1%	-3%	12%
Cc1cc([N+](=O)[O-])ccc1N=Nc1c(N)[nH]n(-c2ccccc2)c1=O	nt	-22%	1%	nt	-4%
Cc1ccc(C2c3c(oc4ccccc4c3=O)C(=O)N2c2ccc(C)cn2)cc1 (configuration not stated)	nt	nt	1%	nt	nt
Cc1ccc2c(c1)c1ccc3c(c1n2C)C(=O)C=CC3=O	-11%[10 µM]	7.9µM*	1%	nt	?
COC(=O)[C@@]1(Cc2ccccc2)[C@H]2c3cc(C(=O)N(C)C)n(Cc4ccc(OC)c(OC)c4)c3C[C@H]2CN1C(=O)c1ccccc1	13%	nt	9%	nt	nt
N#C/C(=C\c1ccc(N2CCOCC2)o1)c1nc2ccccc2[nH]1	-60%	-28%[46.1 µM]	13µM*	33%	-31%
Cc1ccc(S(=O)(=O)ON=C2CCN(S(=O)(=O)c3ccccc3)CC2)cc1	-7%	-8%[46.1 µM]	0%	-12%	3%
COc1ccc(N2CCN(C(CNC(=O)c3c(F)cccc3F)c3ccc4c(c3)OCO4)CC2)cc1 (configuration not stated)	nt	nt	1%	5%[46 µM]	nt
Oc1ccccc1C1CC(c2cccs2)=NC(c2cccc(Br)c2)N1 (configuration not stated)	-47%	-5%	4%	?	11µM*
Cc1ccc(S(=O)(=O)NCc2ccncc2)cc1	-6%	4%[46.1 µM]	0%	?	3.5µM*
CCC(Cn1nnc2ccccc2c1=O)NC(=O)Nc1cccc(C)c1C (configuration not stated)	nt	nt	0%	nt	nt
Cc1c(C(=O)NCc2ccccc2)oc2ccc(S(=O)(=O)N3CCCC3)cc12	-18%	-26%[46.1 µM]	1%	-4%	-17%
O=C(O)c1ccc([N+]2=Cn3c(nc4ccccc43)C2)cc1	-10%[10 µM]	nt	nt	nt	nt
COc1cc(C(=O)Nc2ccccc2-c2nc(-c3ccccc3)no2)cc(OC)c1OC	nt	nt	0.63µM*	nt	nt
CCCCN(C)S(=O)(=O)c1ccc(C(=O)Nc2nnc(CSC)o2)cc1	-66%	-8%[46.1 µM]	-1%	?	8.9µM*
Cc1cccc(NS(=O)(=O)c2ccc(Cl)c(C(=O)O)c2)c1	nt	nt	-2%	nt	nt
Cc1cc(C)n2nc(SCc3nnc(SCc4ccccc4C)s3)nc2n1	18%[10 µM]	-14%[46.1 µM]	0%	?	13µM*
CCOc1ccccc1NC(=O)CN1C(=O)COc2ccc(S(=O)(=O)NC3CCCC3)cc21	nt	nt	-1%	-9%[46 µM]	nt
COc1cccc(-c2cn3c(n2)sc2cc(C(=O)NCc4ccccc4F)ccc23)c1	nt	nt	0%	13%[46 µM]	nt
COc1ccc(N=Cc2c(O)n(-c3cccc(C)n3)c(=O)c3ccccc23)c(OC)c1	-15%[10 µM]	-10%	13µM*	nt	-7%[9.22 µM]
CC(=O)c1cccc(NC(=O)/C=C/c2ccc([N+](=O)[O-])s2)c1	?	-38%	4µM*	nt	?
Cc1cc(C)c(C(=O)COC(=O)c2cc([N+](=O)[O-])ccc2NCCO)cc1C	nt	-21%	1%	-10%	0.014µM*
Cc1ccc2cc3cc(C(=O)N(CC(=O)NC4CCCC4)c4cccc(C)c4C)sc3nc2c1	3.2µM*	?	-1%	-11%	-3%
Cc1ccc(C2=NC(C)(C)N=C2SCC(=O)Nc2ccc(Cl)cc2)cc1	3%	-30%[46.1 µM]	-1%	-17%	5%[9.22 µM]
SMILES	HTT cytoprotect	NPSR antagonist	Epigenetic derep	LMNA splice mod	HTT aggregate
CN(C)c1ccc(N=Nc2ccccc2C(=O)OCC(=O)NC2CCCC2)cc1	-20%[10 µM]	?	0%	-15%	6.3µM*
Cc1ccc2[nH]c(=O)c(CN(Cc3nnnn3Cc3ccccc3)C3CCCC3)cc2c1	-55%[10 µM]	-4%[46.1 µM]	-2%	1%	0.89µM*
CCCCN(CCCC)C(=S)N/N=C/c1c(C)[nH]n(-c2ccccc2)c1=O	-112%	8%[46.1 µM]	1%	?	11µM*
COc1ccc(CN(C)C(=O)CCl)cc1	?	-11%	-1%	nt	13µM*
O=C(NCc1cccc(F)c1)C1CCN(c2nc3ccccc3nc2C(F)(F)F)CC1	nt	nt	-2%	nt	nt
Brc1cc(Br)c2nc(-c3cccs3)ccc2c1	-8%	25%[46.1 µM]	-1%	0%	9%
Cc1cccc(NC(=O)CSc2nnc(-c3ccccc3C)o2)c1	nt	-19%[46.1 µM]	2%	?	0.0028µM*
Cc1ccc(-c2c3c(nc4sc(C(N)=O)c(N)c24)CCC3)cc1	-2%	-21%[46.1 µM]	1%	41%	10µM*
Cc1cc(Nc2ccccc2C)n2nc(Cc3ccc(Cl)cc3)nc2n1	nt	nt	3%	nt	nt
CC(=O)Nc1nc(-c2ccc([N+](=O)[O-])cc2)cs1	-20%	-5%	2%	nt	-16%
CO[C@H](C(=O)[C@@H](O)[C@@H](C)O)C1Cc2cc3cc(O[C@H]4C[C@@H](O[C@H]5C[C@@H](O)[C@H](O)[C@@H](C)O5)[C@@H](O)[C@@H](C)O4)c(C)c(O)c3c(O)c2C(=O)[C@H]1O[C@H]1C[C@@H](O[C@H]2C[C@@H](O[C@H]3C[C@](C)(O)[C@H](O)[C@@H](C)O3)[C@H](O)[C@@H](C)O2)[C@H](O)[C@@H](C)O1 (some centres not stated)	-63%	nt	nt	nt	0.22µM*
Cc1ccc(S(=O)(=O)N2CCN(c3ccnc4cc(Cl)ccc34)CC2)cc1C	-51%	-52%	1%	nt	?
Cc1ccc(Cl)cc1NC(=O)C(C)n1nc(-c2ccccc2)ccc1=O (configuration not stated)	nt	nt	0%	nt	nt
O=C(COc1ccc(Br)cc1CNCCc1ccccc1)NCc1ccccc1	-231%	-55%	1%	nt	13µM*
C=CCn1c(SCc2ccccc2)nc2scc(-c3ccc(C)o3)c2c1=O	-8%	0%[46.1 µM]	1%	-2%	6%
COc1cccc(Cn2c(=O)c(-c3cccs3)nc3cnc(N4CCN(C)CC4)nc32)c1	3%	nt	nt	nt	nt
Cc1ccc(C(=O)C2=C(O)C(=O)N(c3ncccn3)C2c2cccc(Cl)c2)o1 (configuration not stated)	-14%	3%[46.1 µM]	1%	2%	16%
OC1(c2ccc(Cl)cc2)CN(c2ccccc2)C2=[N+]1CCS2 (configuration not stated)	26%	10µM*	-1%	nt	-9%
COc1ccc2cc3c(N)nn(C(=O)c4ccccc4Cl)c3nc2c1	0%[10 µM]	-54%	0%	nt	0.35µM*
CCc1ccc(N2CC(c3nnc(NC(=O)c4ccco4)s3)CC2=O)cc1 (configuration not stated)	nt	nt	-2%	11%[46 µM]	nt
CC(C)NC(=O)Nc1ccc(Br)cc1Cl	-2%[10 µM]	-3%	0%	nt	-15%[9.22 µM]
CCCCc1ccc(Nc2nc(CCC)cc(=O)[nH]2)cc1	20%[1.9 µM]	-18%[46.1 µM]	10%	?	35µM*
c1cc2c3c(cccc3c1)C(N1CCOCC1)=N2	4%[10 µM]	-21%	3%	nt	-11%[9.22 µM]
CCN(CC)C(=O)c1sc(NC(=O)c2ccc(C)c([N+](=O)[O-])c2)c(C#N)c1C	-45%	0%[46.1 µM]	-1%	-8%	13µM*

Bioassay records deposited in PubChem BioAssay by National Center for Advancing Translational Sciences (NCATS).
